Test results: PubChem BioAssay AID720518 (National Center for Advancing Translational Sciences (NCATS), 2013)
Inconclusive results are not listed. Calls of active or inactive are those of the source. The call rests on the fitted dose curve.

test: qHTS for Inhibitors of Cell Surface uPA Generation: Wild-type Protective Antigen (WT-PrAg) Counterscreen for Cherry-picked Compounds; details: cells, WT protective antigen toxicity counterscreen; series mostly up to 115 µM; activity (protection): at the top concentration; on activity (protection): 0% is about no effect
Potency means the concentration at half of the fitted maximal effect.

| SMILES | activity (protection) | Potency |
| --- | --- | --- |
| CCn1nc(C)c(CNC(=O)C2CCC(=O)N(CCc3ccc(OC)cc3)C2)c1C (stereo not given) | -0.215% (inactive) | – |
| C=CCn1c(SCc2ccc(C(=O)NCCO)cc2)nc2ccccc2c1=O | -1.45% (inactive) | – |
| COCCN1C(=O)C(=O)/C(=C(/O)c2ccc(S(=O)(=O)N3CCOCC3)cc2)C1c1cccc([N+](=O)[O-])c1 (stereo not given) | -1.23% (inactive) | – |
| COc1ccc(N(C(C)C(=O)NN=C2CCCC2)S(C)(=O)=O)cc1 (stereo not given) | 0.768% (inactive) | – |
| COc1cccc(NC(=O)CSc2nc3ncc(Br)cc3[nH]2)c1 | 0.5% (inactive) | – |
| CN1CC[C@]23c4ccccc4N[C@H]1[C@]21CCN(C)[C@H]3Nc2ccccc21 | 11% (inactive) | – |
| CC(C)Cn1cnc2c(N)nc3ccccc3c21 | 7.56% (inactive) | – |
| C[C@H]([C@H](O)c1ccccc1)N(C)C(=O)CN | 1.02% (inactive) | – |
| CCc1cc(CC)c(/C=N/NC(N)=O)c(CC)c1 | -1.8% (inactive) | – |
| Cc1ccc(S(=O)(=O)NC(=O)Nc2nccs2)cc1 | -1.79% (inactive) | – |
| Cc1ccc(N2C(=O)CC(N3CCN/C3=C3\CC/C(=C\c4ccccc4)C3=O)C2=O)cc1 (stereo not given) | -0.58% (inactive) | – |
| CCCCNC(=O)C1CCN(S(=O)(=O)c2c(C)noc2/C=C\c2ccc(OC)cc2)CC1 | -1.14% (inactive) | – |
| O=C(c1cccc(F)c1)N1CCN(Cc2cccc(Br)c2)CC1 | -1.52% (inactive) | – |
| C=C1C(=O)[C@@]23[C@H](O)C[C@@H]4C(C)(C)CC[C@H](O)[C@]4(C)[C@@H]2C[C@H](O)[C@@H]1[C@H]3O | -0.321% (inactive) | – |
| C[N+](C)(C)CCOC(=O)CBr | -0.69% (inactive) | – |
| CCCCn1c(SCC(=O)Nc2cc(C(F)(F)F)ccc2Cl)nnc1C(CC)N(C)C (stereo not given) | – | 58.5 µM (active) |
| O=P1(NCCCl)OCCCN1CCCl (stereo not given) | 0.18% (inactive) | – |
| O=C(Nc1ccc2c(c1)CCC2)Nc1ccc2c(c1)OCO2 | 1.26% (inactive) | – |
| O=C(NCCS(=O)(=O)N1CCC2(CC1)OCCO2)c1ccc(F)cc1 | 0.583% (inactive) | – |
| Cc1ccccc1OCCC(=O)NNC(=O)c1ccccc1F | -0.207% (inactive) | – |

| SMILES | activity (protection) | Potency |
| --- | --- | --- |
| COC(=O)[C@@]1(Cc2ccc(F)cc2)[C@H]2c3cc(C(=O)N(C)C)n(Cc4c(CO)[nH]cc(C)c4=O)c3C[C@H]2CN1C(=O)c1ccccc1 | 1.06% (inactive) | – |
| CCN(CC(=O)Nc1c(F)cccc1F)C(=O)c1ccc(-c2ccc(C(C)=O)cc2)o1 | -1.23% (inactive) | – |
| CCOC(=O)CN1C(=O)N[C@@H](c2ccccc2)C(C(C)=O)=C1C | 0.206% (inactive) | – |
| Cc1nc(NC(=O)COC(=O)CCc2ccccc2)c(Cl)cc1Cl | -2.5% (inactive) | – |
| C/C(=N\NC(=O)c1ccccc1)c1c(C)[nH]n(-c2ccccc2)c1=O | -2.28% (inactive) | – |
| O=C(c1cc(COc2ccc(F)cc2Cl)on1)N1CCCCCC1 | 0.109% (inactive) | – |
| Cc1nc(NC2CCCCC2)c2nnn(Cc3ccccc3Cl)c2n1 | 1.59% (inactive) | – |
| Cc1ccc(-n2nc3c(c2NC(=O)c2ccc4c(c2)OCO4)CS(=O)C3)c(C)c1 (stereo not given) | 2.92% (inactive) | – |
| COc1cc(CCC(=O)OCC(=O)Nc2ccc(C)cc2Br)cc(OC)c1OC | -1.19% (inactive) | – |
| CCOc1ccc(Cl)cc1/C=N/NC(=O)c1ccccc1 | -0.125% (inactive) | – |
| CCOC(=O)Cn1c(=O)cc(C)c2cccc(C)c21 | 5.3% (inactive) | – |
| O=C(/C=C/c1cccc(F)c1)Nc1cc(S(=O)(=O)N2CCOCC2)ccc1Cl | -1.99% (inactive) | – |
| Cc1nn(CC(=O)OCC(=O)NC(C)c2ccccc2)c(C)c1[N+](=O)[O-] (stereo not given) | -0.966% (inactive) | – |
| Cc1cc(COc2ccccc2)oc1C(=O)O | -0.762% (inactive) | – |
| CCCOC(=O)CSC1=C(C#N)C(c2ccccc2Cl)CC(=O)N1 (stereo not given) | -1.5% (inactive) | – |
| CCNC(=S)NNC(=O)C(c1ccccc1)c1ccccc1 | 0.86% (inactive) | – |
| CC(C)(C)OC(=O)C[C@@H]1C/C=C\C[C@@H](CC(=O)N(CCO)Cc2ccccc2)C(=O)N[C@H](Cc2c[nH]c3ccccc23)COC1=O | -2.13% (inactive) | – |
| COC(C[C@H](O)[C@H](C)[C@@H](O)COCc1ccccc1)OC | -1.08% (inactive) | – |
| Cc1cc(C)cc(NC(=O)COC(=O)CCn2c(C)csc2=O)c1 | 0.0327% (inactive) | – |
| O=C(N/N=C/c1cccs1)c1ccco1 | -1.72% (inactive) | – |
